# Screening results (PubChem)
# Most compounds without a hit are left out; they make up all but 1.1% or so of the library.
# CtBP-E1A inh: blocks the CtBP interaction with E1A; AlphaScreen GST-E1A/His-CtBP binding, 1536-well; stronger effect = lower value; activity change, % (test concentration not listed); 0.49% of 340,000 active; AID 651724; note: % is set by controls: 0 for no effect and ±100 for the full control effect
#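 Steps: dispense buffer (Tris pH 8.0, NaCl 300 mM, TCEP 1 mM, BSA, Tween 20); add 5X protein mix (GST-E1A, His-CtBP, 125 nM each); pin 23 nL compound; 2 h at 37 °C, dark; add 5X beads (50 ug/mL); 1 h; read.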
# Mito fusion act: mitochondrial division inhibition or fusion activation; S. cerevisiae fusion-defective mutant growth rescue, CellTiterGlo 48 h; Potency, µM (series often up to 46.1 µM), for inactives: at the highest dose growth rescue (activation), hits mostly activators; 0.23% of 320,000 active; active = well fitted activation curve with a large enough effect; inconclusive = small, poorly fitted or top-dose-only effect; inactive = no such curve, though single readings can be large or run the other way; note: potency is the fitted concentration of half-maximal effect; % of control where 0% means no effect; nearly all actives have a fitted effect of over 45% in size
#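 Yeast fusion mutant, YPEG (non-fermentable carbon), compound, 48 h at 37C non-permissive; CellTiterGlo added, 10 min RT, luminescence read. Rescued growth = division inhibition.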
# uPA generation: blocks generation of uPA at the cell surface; cell surface uPA generation assay, qHTS; AID 540303; 0.31% of 330,000 active; Potency, µM (highest dose often 38.3 µM), for the others: at the top dose activity change, negative = inhibition, usual class: inhibitors; active = well fitted inhibition curve with a large enough effect; inconclusive = small, poorly fitted or top-dose-only effect; inactive = no such curve, though single readings can be large or run the other way; tested in mouse RAW 264.7 cells; note: potency is the fitted concentration of half-maximal effect; % is set by controls: 0 for no effect and ±100 for the full control effect; nearly all actives have a fitted effect of over 55% in size
# MBNL1 CUG block: MBNL1-poly(CUG) RNA binding inhibition; Potency, µM (top dose mostly 57.5 µM), for inactives: at the top dose activity change, negative = inhibition, most hits filed as inhibitors; 0.036% of 280,000 active; TR-FRET MBNL1-His/biotin-(CUG)12 binding, 665/545 ratio; AID 2675; active = well fitted inhibition curve with a large enough effect in the signal ratio, with a control signal flat, not every such curve was filed as active; inconclusive = small, poorly fitted or top-dose-only effect, or effect the other way, or a change in a side signal; inactive = no such curve, though single readings can be large or run the other way; the % refers to the signal ratio; note: potency is the fitted concentration of half-maximal effect; % is set by controls: 0 for no effect and ±100 for the full control effect
# Target sequence (Q9NR56 whole entry, looked up): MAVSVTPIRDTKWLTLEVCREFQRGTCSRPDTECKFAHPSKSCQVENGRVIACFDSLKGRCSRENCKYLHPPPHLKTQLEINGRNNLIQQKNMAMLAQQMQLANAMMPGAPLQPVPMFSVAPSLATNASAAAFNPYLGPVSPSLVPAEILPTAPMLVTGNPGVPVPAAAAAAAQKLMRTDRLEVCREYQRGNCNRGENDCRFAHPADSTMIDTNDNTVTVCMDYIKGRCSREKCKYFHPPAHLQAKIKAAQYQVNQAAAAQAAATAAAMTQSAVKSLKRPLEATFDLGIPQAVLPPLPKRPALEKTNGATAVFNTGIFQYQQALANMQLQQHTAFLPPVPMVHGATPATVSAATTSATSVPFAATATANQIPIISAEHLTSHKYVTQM
#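 Ratiometric TR-FRET (665 over 545 nm, excitation 340 nm) tracks disruption of MBNL1-His/biotin-(CUG)12 complex after 60 min at room temperature, with compounds at 92 nM to 58 uM final.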
# Six1-Eya2 inh: Six1/Eya2 interaction inhibition; Q15475+O00167; AlphaScreen GST-Six1/His-Eya2 binding, biochemical; stronger effect = lower value; activity change, % (concentration not given with the values); 0.56% of 360,000 active; note: % is set by controls: 0 for no effect and ±100 for the full control effect
#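 Compounds are tested against tagged Six1 and Eya2 proteins bridged by glutathione donor and nickel acceptor beads; after a one-hour incubation at 37 °C without light, AlphaScreen emission is recorded.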
# * hit, by the source's call; ? = inconclusive; . = no result given; ! = a repeat was not active. Cut-off read from the data, not from the text of the source, unless noted: active = activity change below about -65%; inconclusive = mostly about -30% to -63%; inactive = weaker than that.
SMILES,CtBP-E1A inh,Mito fusion act,uPA generation,MBNL1 CUG block,Six1-Eya2 inh
COc1ccc(C(=O)O/N=C(\N)c2ccc(Br)cc2)cc1,4.9,10µM*,-4.4%,-18.8%,6.3
CC1CCCN(c2ccc3nc4ccccc4c(=O)n3n2)C1 (stereo not given),14.7,9.4%,?,?,-66.6*
COc1cccc(C2CC(c3ccc(Br)cc3)=NN2C(=O)c2ccncc2)c1OC (stereo not given),-16.0,-0.6%,-1.2%,10.1%,-7.4
O=[N+]([O-])c1ccccc1N/N=C/c1c[nH]c2ccccc12,-78.1*,1.2%,-1.1%,?,-84.3*
CCc1cc(-c2nnn(-c3cc(C(C)C)ccc3C)c2CC)ccc1-c1cn(CCc2c[nH]c3ccccc23)nn1,-1.1,.,.,.,-2.5
O=C(CCC(=O)Nc1ccc(F)cc1)N/N=C/c1cc([N+](=O)[O-])ccc1O,-86.2*,-0.2%,-6.8%,15.6%,?
O=C(O)c1cc(N2N=C(C(F)(F)F)/C(=C/C=C/c3ccco3)C2=O)ccc1Cl,-11.1,-7.8%,-5.1%,?,-78.2*
COc1cc2ccnc(C=NO)c2cc1OC,-27.8,.,.,.,-85.9*
CNS(=O)(=O)c1ccc(CNC[C@H]2O[C@@H](n3cc(C)c(=O)[nH]c3=O)C[C@@H]2O)cc1,2.8,.,.,.,8.9
c1ccc(-c2nnc(-c3ccccn3)nc2NC2CCCCC2)cc1,-94.7*,23.0%,-4.3%,5.6%,-84.5*
Cc1ccc(C#N)c(SCC(=O)Nc2nccs2)n1,.,5.1%,6.31µM*,-0.7%,-14.0
CCOc1ccc2c(c1)c(N=NC(=N)N)c(O)n2C,?,-1.3%,-5.1%,?,-79.8*
COc1cc(NCCCC(C)N)c2ncccc2c1 (stereo not given),-70.1*,-1.3%,-21.3%,?,?
O=C(Cc1c(F)c(F)c(F)c(F)c1F)Nc1nc(-c2ccccc2)cs1,0.0,11.2µM*,25.1%,-3.4%,-26.3
CCc1ccc(NC(=O)Nn2cnnc2)cc1,1.7,1.6%,1.5%,-15.0%,2.7
COc1ccc(Cc2nnc(NN)[nH]c2=O)cc1OC,1.2,-0.1%,-0.9%,1.8%,-91.0*
CN(C)c1ccccc1-c1cc(NC=O)c2ncc(-c3cccc(C(F)(F)F)c3)n2c1,-71.8*,.,.,.,?
COC(=O)c1ccc(/C=C2\CCn3c2nc2cc(C(=O)O)ccc2c3=O)cc1,?,18.9%,1.1%,?,-66.1*
CSc1ccc(/C=C/C(=O)c2ccc(O)cc2)cc1,-12.8,28.7%,-17.7%,0.5%,3.9
Cn1cc(C(=O)N/N=C/C(Br)=C/c2ccccc2)ccc1=O,.,-2.2%,5.62µM*,.,-27.2
Cc1ccc(-c2csc3nc(SCC(=O)Nc4ccc(Cl)c(C(=O)O)c4)[nH]c(=O)c23)cc1,.,-2.2%,-3.3%,2.1%,-70.5*
CCOc1ccc(NS(=O)(=O)c2ccc(NC(=S)NC(=O)CC(C)C)cc2)cc1,1.1,?,8.8%,-1.8%,-18.6
COc1cc2[nH]cc(C(=O)NCc3cccs3)c(=O)c2cc1OC,-72.6*,.,1.6%,.,?
CCC(=NNC(=O)c1ccc2c(c1)nc(C)n2CC)c1cc(F)ccc1O,?,.,-1.9%,.,-17.1
COc1cc(C(=O)Nc2ccc3c(c2)nc(C)n3C)cc(OC)c1OC,.,0.0%,5.62µM*,2.5%,-0.2
SMILES,CtBP-E1A inh,Mito fusion act,uPA generation,MBNL1 CUG block,Six1-Eya2 inh
COc1cc(SC)ccc1C(=O)N1CCC(Cc2ccccc2)CC1,.,20.6µM*,.,.,.
CCc1nc2ccc(C(=O)NCCOc3ccc(OC)cc3)cn2c1N(CC)CCN(C)C,-2.1,.,.,.,-8.3
Cc1cc(C(=O)N/N=C/c2ccc([N+](=O)[O-])o2)c(C)o1,.,-5.9%,10µM*,.,-14.8
COc1cc([N+](=O)[O-])cc(/C=N/NC(=O)C(O)(c2ccccc2)c2ccccc2)c1O,-81.9*,-2.2%,0.9%,?,?
Cc1oc2c(O)c(O)ccc2c(=O)c1-c1cnn(-c2ccccc2)c1,?,6.4%,.,-7.0%,?
COCCNc1nnc(Cc2ccc(OC)c(OC)c2)c(=O)[nH]1,0.0,4.6%,-4.0%,-7.1%,4.2
Cc1ccc(C=Nc2ccc(N(C)C)cc2)o1,-68.2*,-6.6%,-17.3%,?,?
C[C@H]1C=C(C(=O)NCc2nc3ccccc3[nH]2)O[C@@H](OCCCCO)C1,5.5,.,11.0%,.,0.4
COc1ccc(NC(=O)CN2C(=O)COc3ccc(S(=O)(=O)N4CCOCC4)cc32)cc1Cl,-92.0*,-7.6%,-0.5%,-2.9%,5.9
COc1ccc(S(=O)(=O)n2oc(=O)cc2-c2ccccc2)cc1OC,?,-1.7%,-3.0%,4.5%,-94.5*
Cc1ccccc1N=C(NOCc1ccccc1)c1nonc1N,6.2,22.4µM*,1.2%,5.1%,-0.4
CC1(C(=O)NCc2ccccc2)CN(S(C)(=O)=O)CC(=O)N1CCc1ccc(O)cc1 (stereo not given),5.1,.,.,.,-1.0
CCc1ccc(-c2cc(C)no2)cc1S(=O)(=O)N1CCN(c2ccccn2)CC1,-8.9,4.7%,-9.8%,-2.1%,-6.4
O=C(NCC(c1ccco1)N1CCc2ccccc21)C(=O)Nc1ccc(F)cc1F (stereo not given),-7.9,?,3.16µM*,.,-17.0
C=C(C)Cn1c(NCCOC)nc2c1c(=O)[nH]c(=O)n2C,2.4,-2.4%,6.5%,-4.9%,1.9
CCOC(=O)c1c(C)[nH]c(C)c1C(=O)COC(=O)/C=C/c1cccc(Cl)c1,-0.7,2.0%,8.2%,24.0%,1.8
CCCCC(=O)NC(c1ccccc1Cl)c1ccc2cccnc2c1O (stereo not given),?,-2.2%,?,22.7%,-67.4*
Cc1ccc(NC(=O)CSc2nc3cc(C(=O)NCC4CCCO4)ccc3c(=O)n2CC2CCCO2)cc1 (stereo not given),-0.5,.,.,.,-1.9
Cc1ccc(NC(=O)O/N=C/c2ccc(F)cc2)cc1,.,1.5%,-3.3%,-2.0%,-18.9
Cc1cccc(C)c1NC(=O)C1(C)CN(S(C)(=O)=O)CC(=O)N1CC(F)(F)F (stereo not given),4.6,.,.,.,0.9
Nc1[nH]c(C(=O)c2ccccc2)c(-c2ccccc2C(F)(F)F)c1C(=O)NCCc1c[nH]c2ccccc12,-1.0,.,.,.,-20.7
COc1ccc(NC(=O)C(c2ccccc2)n2c(=O)c(-c3ccco3)nc3ccccc32)cc1 (stereo not given),4.8,.,.,.,-8.1
COc1cc(OC)c2c(-c3cccc(-c4ccc(NC(C)=O)cc4)c3)cc(=O)oc2c1,-12.9,.,?,.,-11.8
O=C(CSc1ccccn1)Nc1ccc2c(c1)C(=O)c1ccccc1C2=O,0.0,-8.8%,-1.9%,?,-14.3
COc1ccc(/C(C)=N/NC(=O)c2cc(-c3cccnc3)nc3ccccc23)cc1,0.0,-1.6%,-2.6%,-8.5%,0.5
COc1cc(COc2ccc3c(C)c(CCC(=O)O)c(=O)oc3c2)cc(OC)c1OC,-5.6,4.8%,-1.2%,1.2%,-9.0
CCCC1Cc2[nH]c(=O)c(C#N)cc2CO1 (stereo not given),-69.7*,-2.3%,5.1%,0.8%,8.4
CC(C)(C)OC(=O)NCCCCCc1cn([C@@H](CO)C(=O)NCCCCCCCCCCC(=O)N2CCN(C(=O)OC(C)(C)C)CC2)nn1,-1.9,-5.1%,11.2µM*,.,-2.4
O=C(O)c1cc(O)c2c(c1)[C@@H]([C@H]1c3cc(C(=O)O)cc(O)c3C(=O)c3c(O[C@@H]4O[C@H](CO)[C@@H](O)[C@H](O)[C@H]4O)cccc31)c1cccc(OC3O[C@H](CO)[C@@H](O)[C@H](O)[C@H]3O)c1C2=O (stereo not given in full),-29.3,-9.7%,?,.,-82.4*
O=C(NCc1ccccc1)c1nc(-c2c(F)cccc2F)oc1-c1ccccc1,-0.2,.,.,.,6.3
